# In all, about 4,100 compounds went through this assay and about 1,600 (39%) were called active. Not shown: some 25% with an inconclusive outcome. The list shows a part of the results. Unmarked numbers belong to inactive results. Calls follow the shape of the dose curve; as a rule, active = well fitted inhibition curve with a large enough effect; inconclusive = small, poorly fitted or top-dose-only effect; inactive = no such curve, though single readings can be large or run the other way.
# Test: qHTS Validation assay for Inhibitors of Plasmodium falciparum Dd2 growth in vitro; also: nearly all actives have a fitted effect of over 70% in size
# Details: P. falciparum Dd2 in RBCs, SYBR Green growth, 72 h; series mostly up to 28.7 µM; activity change, negative = inhibition: at the top concentration
# Outline: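 P. falciparum Dd2-infected red blood cells (2.5% hematocrit, 0.3% parasitemia) grown 72 h at 37 °C under 5% O2 with compounds in a titration, 29 uM to 0.5 nM final. Growth read as SYBR Green-1 fluorescence after ~16 h lysis; artesunate 300 nM as positive control.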
# % is scaled to controls: 0 for no effect and ±100 for the full control effect; potency is read from the fitted curve at half-maximal effect.
Compound,"activity change, negative = inhibition",Potency
CCCc1noc(-c2ccn3c(CNC(=O)C(C)Oc4ccccc4)nnc3c2)n1 (stereo unspecified),-11.4%,
COC(=O)c1cnn(-c2ccc(C(=O)Nc3cccc(C(C)=O)c3)cc2)c1N,7.57%,
CC(C)n1nc(OC(C)(C)C(=O)NCCc2cccnc2)c2cc(CN3CCOCC3)ccc21,-3.54%,
CCn1ncc(CN2CCCC23CCN(c2cc(C)nc4ccccc24)CC3)c1C,,5.31 µM (active)
Cc1cc(Nc2ccc3ccccc3c2)n2ncnc2n1,,0.596 µM (active)
Cc1cc(C)c(S(=O)(=O)Nc2cc(Cl)c3oc4c(c3c2)C(=O)CCC4)cc1C,0.504%,
COc1ccc2[nH]cc(CCNC(=O)C3(Cc4ccccc4)CCCCC(=O)N3)c2c1 (stereo unspecified),,5.96 µM (active)
COc1cc2c(C(=O)N3CCN(c4cc(Cl)ccc4C)CC3)cn(CC(C)C)c(=O)c2cc1OC,,15 µM (active)
CCCC1c2nccn2CCCN1C(=O)c1cnco1 (stereo unspecified),16.6%,
Cc1cc(NC2C3CC4CC(C3)CC2C4)n2nnnc2n1 (stereo unspecified),-20.8%,
CCn1cc(-c2ccncc2)cc1C(=O)NCc1cccc(OC)c1,-24.5%,
Cc1cn(-c2cc(C(=O)Nc3ccc(C)c(NC(=O)C(=O)c4c[nH]c5ccccc45)c3)cc(C(F)(F)F)c2)cn1,,2.11 µM (active)
Cc1ccc(O)c(CN2CCCC(c3nc(CC(C)C)no3)C2)c1 (stereo unspecified),,9.44 µM (active)
Cc1noc(C)c1-c1cc2c(cc(C)n2CCN(C)C)c(Nc2ccn(C)n2)n1,,13.7 µM (active)
O=C(c1ccccc1)N1CCC(N(Cc2cccnc2)C2CCOCC2)CC1,9.55%,
COc1cccc(-c2c(C#N)c(N)nc3c2c(C)nn3-c2ccccc2)c1O,,1.5 µM (active)
CCn1ccc2sc(C)c(C(=O)N3CCN(c4ccc(F)cc4)CC3)c2c1=O,-25.7%,
CCOC(=O)c1ccc(Nc2nc3nonc3nc2Nc2cccc(C)c2C)cc1,,8.41 µM (active)
CCC1=Nc2cc(C(=O)NCc3ccco3)ccc2Sc2ccc(C)cc21,,8.41 µM (active)
O=C1C2=C(Nc3ccccc3SC2c2c(F)cccc2Cl)c2ccccc21 (stereo unspecified),,9.44 µM (active)
O=C1NC(=NC2CCCCC2)C2(CCCN([S+](=O)([O-])c3ccccc3)C2)N1c1cccnc1 (stereo unspecified),-14.7%,

Compound,"activity change, negative = inhibition",Potency
CN(C)Cc1cc(C[C@@H]2C[C@H](NCc3ccccc3O)C2(C)C)no1,,17.2 µM (active)
CCNc1nc(NC(C)(C)C)nc(N2CCCC2)n1,,2.37 µM (active)
Cc1ccc(OCC(=O)Nc2ccccc2C(=O)OCc2cc(=O)n3ccsc3n2)cc1,36.1%,
Cc1cccc(N2CCN(C(=O)CCc3nnc4n(CC(C)C)c(=O)c5ccccc5n34)CC2)c1C,,3.35 µM (active)
COc1ccccc1N1CCN([C@H]2[C@@H]3OC[C@@H](O3)[C@@H](N(CC3CC3)CC3CC3)[C@@H]2O)CC1,16.2%,
Cc1ccc(OCc2nc(C3CCN(C(=O)c4c5c(nc6ccccc46)CCCC5)CC3)no2)cc1,,9.44 µM (active)
COCc1ccc2c(c1)c(OC(C)(C)C(=O)NCC1CCOCC1)nn2Cc1cccnc1,22.6%,
COc1ccc(-n2nc(C)c([C@@H]3C=C[C@@H](NCc4cccc(Cl)c4)C3)c2C)cc1,,1.37 µM (active)
CCOc1ccc(NC2=C(OC)C(=O)c3ccccc3C2=O)cc1,,0.376 µM (active)
O=C(CC1CCN(C(=O)c2cccs2)C1)NCc1ccccc1 (stereo unspecified),9.3%,
O=C(Nc1ccc(-c2nnc3n2CCCC3)cc1)c1ccccc1F,29.2%,
O=C(Nc1ccc(S(=O)(=O)NC2=NCCCCC2)cc1)c1ccco1,32.7%,
O=C(N[C@H]1CCOC[C@H]1C1CCOCC1)c1ccccc1-c1ccccc1,46.3%,
CC(C)N1C(=O)C(CC(=O)N(C)Cc2cccnc2)=C2CCCCC21 (stereo unspecified),0%,
Cc1sc2nc(-c3ccccn3)[nH]c(=O)c2c1-c1ccccc1,,13.3 µM (active)
CC1(C)C(=O)N(CC2CCOCC2)[C@H]2CN(Cc3ccccc3O)C[C@H]2[S+]1(=O)[O-],16.8% [at 43.1 µM],
COc1ccc(C(=O)N2CCC(C3CCN(S(C)(=O)=O)CC3)C2)c(OC)n1 (stereo unspecified),4.48%,
O=C(c1ccccc1F)N1CCC(Oc2ncccc2C(=O)N2CCCCC2)C1 (stereo unspecified),14.2%,
CS(=O)(=O)N(C1CC1)C1CCOC2(CCN(C(=O)C3(c4ccccc4)CC3)CC2)C1 (stereo unspecified),0.781%,
Cc1ccccc1NC(=O)c1cc2c(-c3ccccc3)nn(-c3ccccc3)c2s1,,11.9 µM (active)
COc1ccccc1CC(=O)NCCn1ccn2nc(-c3ccc(C)c(C)c3)cc2c1=O,-25.6%,

Compound,"activity change, negative = inhibition",Potency
COc1ccc(N2CCN(Cc3cc4c(cc3O)CCC4)CC2)cc1,,16.8 µM (active)
O=C1NCc2ccccc2CC12CCN(Cc1ccccc1F)CC2,9.53%,
Cc1ccsc1C(=O)Nc1cccc(-c2nnc3n2CCCC3)c1,-10.3%,
CSc1cccc(NC(=O)Cn2c(-c3ccc(F)cc3)nc(C)c(CCO)c2=O)c1,,13.3 µM (active)
COc1ccc(C(=O)N2CCC3(CC2)COc2ccccc2CN3)cc1,,10.6 µM (active)
CC1CC(C)CN(C(=O)c2ccc3ccccc3c2)C1 (stereo unspecified),,2.37 µM (active)
O=C(CCS(=O)(=O)c1cc(Br)cc2c1N(C(=O)C1CC1)CC2)Nc1ccc(C(F)(F)F)cc1,,1.33 µM (active)
CCOC(=O)C1CCN(c2cc(=O)n(-c3ccccc3Cl)c(=O)[nH]2)CC1,,8.41 µM (active)
COc1ccc(Nc2c(-c3cc(Br)ccc3O)nc3ncccn23)cc1OC,,4.73 µM (active)
CCc1noc(-c2cccn3c(CNC(=O)c4cccc(N(C)C)c4)nnc23)n1,4.51%,
COc1ccccc1C(=O)N1CC(CNC(=O)C2CC2)C2(C1)CN(c1ccccc1)C2 (stereo unspecified),8.56% [at 43.1 µM],
COc1ccc(-n2nc(C(=O)NCC(=O)N3CCN(c4ccccc4OC)CC3)c3ccccc3c2=O)cc1OC,,6.68 µM (active)
Cc1nc2sc(C(c3ccco3)N3CCN(C(c4ccccc4)c4ccccc4)CC3)c(O)n2n1 (stereo unspecified),,5.96 µM (active)
COc1cccc(C(=O)N2CCC(N3C[C@H](O)C[C@H]3C(=O)N3CC=C(c4ccccc4)CC3)CC2)c1,,9.44 µM (active)
COc1ccc(NC(=O)c2ccc3c(c2)n(C)c(=O)c2ccnn23)cc1OC,-18.1%,
CCOc1ccc(C2Cn3nnc(-c4nc(-c5ccsc5)no4)c3CO2)cc1 (stereo unspecified),12.1%,
CCCc1nnc(C[C@@H]2C[C@@H](C(C)C)[C@H](CN3CCC[C@H]3CO)C=C2C)o1,,17.2 µM (active)
CCc1cccc(NC(=O)N2CCc3nc4cc(-c5ccc(OC)cc5)[nH]n4c(=O)c3C2)c1,-5.7%,
CN(C(=O)c1ccc2c(c1)N(Cc1ccc(F)cc1)C(=O)c1ccccc1S2(=O)=O)C1CCCCC1,-13.4%,

# — PubChem BioAssay AID1347416 (National Center for Advancing Translational Sciences (NCATS), 2020)
